# Assay results published in PubChem BioAssay (NCATS).
# Results filed as inconclusive are left out. Where a call stands in place of a potency, no number is given. Active and inactive are the calls of the source. Calls follow the shape of the dose curve; as a rule, active = well fitted inhibition curve with a large enough effect; inconclusive = small, poorly fitted or top-dose-only effect; inactive = flat fitted curve, though single readings scatter.
# Assay: High Content Imaging Cell-Based qHTS for Inhibitors of the mTORC1 Signaling Pathway in MEF (Tsc2-/-, p53-/-) Cells (AID 2666);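 also: percent of cells scored positive for phospho-rpS6 Ser235/236 immunostaining by imaging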
# Conditions: series mostly up to 38.3 µM
# Excerpt: NIH Molecular Libraries Probe Production Centers Network [MLPCN]
# NIH Chemical Genomics Center [NCGC]
# Assay Submitter (PI): Blenis, John; Hoffman, Greg; Harvard University
# NCGC Assay Overview: Thee mammalian target of rapamycin (mTOR) is an intracellular serine/threonine kinase Aberrant regulation of mTOR signaling plays a causative role in a number of human diseases, including cancer, benign tumors such as lymphangioleiomyomatosis (LAM) and Tuberous Sclerosis Complex (TSC), and metabolic diseases such as diabetes and obesity. This project aims to identify inhibitors of ribosomal protein S6 (rpS6) phosphorylation. The phosphorylation of rpS6 is a key event downstream of mTOR activation. The assay uses a phospho-specific antibody of phospho-rpS6 to detect inhibitors of mTOR activation. Mutations in the Tsc1 and Tsc2 genes are the underlying genetic lesions responsible for TSC, causing constitutive activation of the mTORC1 pathway and leading to profound effects on cell metabolism. Aberrant metabolism in cancer has recently received significant attention as a target to develop therapeutic agents in the treatment of cancer1. As Tsc2-/- cells have lost the ability to respond to energy and growth factor deprivation, these cells are unable to properly down regulate cellular biosynthetic processes in response to metabolic stress, and are thus extremely sensitive to glucose deprivation-induced death.2 A central goal of this project is to explore the unique cell survival and metabolic properties of cells with Tsc1 or Tsc2 by screening for compounds that selectively target the Tsc2-/- MEFs by screening both Tsc2-/- and WT MEF cell lines. We hope to better understand these aspects of TSC physiology in order to exploit them for therapeutic benefit.
# NCGC IN Cell Assay Protocol:
# For quantitative high throughput analysis of mTORC1 signaling, we developed a cell-based assay for immuno-fluorescence based detection of rpS6 phosphorylation on the Acumen Explorer that will be used a platform for the primary small molecule screen. Mouse embryonic fibroblasts (MEFs) are cultured in 1536-well plates using DMEM + 10% FBS. Twenty-four hrs after plating, test compounds (solubilized in DMSO) are delivered and incubated with the cells for 24 hrs at 37 degree Celsius. Following the incubation, media with compound is aspirated and the cells are fixed in 4% paraformaldehyde (PFA) containing PBS + 0.2% TX-100. Next, PFA is aspirated, cells are washed two times with PBS plus 0.2% TX-100 and the cells are blocked for 1 hr at room temperature (blocking buffer: LiCOR Blocking Buffer plus 0.2% TX-100). This is followed by aspiration and staining with Alexa-488 conjugated-phospho-rpS6 Ser235/236 antibody for 2 hours at room temperature (Cell Signaling Technology # 4803, 1:50 dilution in blocking buffer). Cells are washed two times with PBS plus 0.2% TX-100, and stained with 10 uM propidium iodide (PI) for 20-25 minutes for cell number measurement (1:500 dilution of Hoescht staining is also added for IN Cell imaging). Active wells which are selected (based on Acumen results) are imaged on the IN Cell 1000 (GE Healthcare) using the D360/40X and HQ480/40X excitation filters for the Hoechst and Alexa-488 cytoplasmic stains, respectively. The fluorescence emission filters used were HQ460/40M and HQ535/50M for the Hoechst and Alexa-488 cytoplasmic stains, respectively. The normalized phospho-S6 staining is calculated as the ratio of […] for the single concentration rapamycin control ([…] nM) and DMSO columns. […] Inhibition of the pathway is defined based on the normalized phospho-S6 intensity in rapamycin treated cells. Each treatment is reported as the % positive cells in the well, where thresholds are defined by selecting wells with the highest and lowest signal and differentiating between the % non-active and % active populations. […]
# Potency is read from the fitted curve at half-maximal effect.
row,SMILES,Potency
1,O=C(N[C@H]1CN2CCC1CC2)c1ccc(Cl)cc1,inactive
2,Oc1ccc2c3c1O[C@H]1c4[nH]c5c(c4C[C@@]4(O)[C@@H](C2)N(CC2CC2)CC[C@]314)C[C@@]1(O)[C@H]2Cc3ccc(O)c4c3[C@@]1(CCN2CC1CC1)[C@H]5O4,inactive
3,NC1CCc2cc(O)c(O)cc2C1 (stereo not given),inactive
4,O=C(O)Cc1cnc[nH]1,inactive
5,NC(N)=NOCCC(N)C(=O)O (stereo not given),inactive
6,NCc1cc(=O)[nH]o1,inactive
7,CC1=NN=C(c2ccc(N)cc2)c2cc3c(cc2C1)OCO3,inactive
8,O=C(O)CC[N+](=O)[O-],inactive
9,O=C(Cc1ccc(Cl)c(Cl)c1)N1CCCCC1CN1CCCC1 (stereo not given),inactive
10,Cn1cnc(CCN)c1,inactive
11,Cc1nccc2c1[nH]c1ccccc12,inactive
12,CCCCc1ccc(C(=O)O)nc1,inactive
13,C/C=C(/C)C(=O)O[C@H]1C(C)=C2[C@H]([C@@H]1OC(=O)CCCCCCC)[C@@](C)(OC(C)=O)C[C@H](OC(=O)CCC)[C@@]1(O)[C@H]2OC(=O)[C@@]1(C)O,26.1 nM (active)
14,CC(C)NC(C)Cc1ccc(I)cc1 (stereo not given),inactive
15,c1ccc(C2(c3ccccc3)CC2C2=NCCN2)cc1 (stereo not given),inactive
16,CNCCc1c[nH]c2ccc(O)cc12,inactive
17,CS(=N)(=O)CC[C@H](N)C(=O)O (stereo not given in full),inactive
18,CC(Cc1ccc(O)cc1)NCC(O)c1cc(O)cc(O)c1 (stereo not given),inactive
19,Cc1c(C(=O)c2cccc3ccccc23)c2cccc3c2n1[C@H](CN1CCOCC1)CO3,inactive
20,COC(=O)[C@@H](N)CCCN=C(N)N[N+](=O)[O-],inactive

row,SMILES,Potency
1,NC(=O)CN1CC(O)CC1=O (stereo not given),inactive
2,C[C@@H]1O[C@H](C[N+](C)(C)C)C[C@H]1O,inactive
3,C[C@]12N[C@H](Cc3ccccc31)c1ccccc12,inactive
4,NCCc1c[nH]c2ccccc12,inactive
5,CC(C)Oc1cccnc1N(C)C1CCN(Cc2ccccc2)CC1,inactive
6,c1ccc(CCCN2CCN(CCOC(c3ccccc3)c3ccccc3)CC2)cc1,inactive
7,NC(=NCCC[C@H](N)C(=O)O)N[N+](=O)[O-],inactive
8,c1ccc2sc(C3(N4CCCCC4)CCCCC3)cc2c1,inactive
9,Clc1cnc(Oc2ccc(Oc3ncc(Cl)cc3Cl)cc2)c(Cl)c1,inactive
10,CN1C2CCC1CC(OC(=O)c1cc(Cl)cc(Cl)c1)C2 (stereo not given),inactive
11,C[C@@H](N)Cc1cnc[nH]1,inactive
12,COc1cc(C(O)CN)ccc1O (stereo not given),inactive
13,CC[C@@H](C(N)=O)N1CCCC1=O,inactive
14,CCCN1CCC[C@H](c2cccc(O)c2)C1,inactive
15,CCCN(CCC)C1CCc2ccc(O)cc2C1 (stereo not given),inactive
16,CCCN(CCC)[C@@H]1CCc2ccc(O)cc2C1,inactive
17,C[N+]1(C)C2CCC1CC(OC(=O)C(CO)c1ccccc1)C2 (stereo not given),inactive
18,CNCCc1ccc(O)c(O)c1,inactive
19,O=C1CCCN1CC#CCN1CCCC1,inactive
20,C[C@]12CCC3C(CC[C@H]4C[C@H](O)CC[C@]34C)C1CC[C@@H]2C(=O)CO (stereo not given in full),inactive
